Measurements taken from PubChem BioAssay (NCATS).
Inconclusive results are not listed. The source made the active and inactive calls. Calls come from the whole dose curve; as a rule, active = well fitted cell-killing curve with a large enough effect; inconclusive = small, poorly fitted or top-dose-only effect, or effect the other way; inactive = flat fitted curve, though single readings scatter.

system: Tov112D; experiment: Primary qHTS to identify gynecologic anti-cancer compounds using libraries of approved drugs and bioactive compounds (AID 1345084); settings: Gynecologic cancer cell panel viability, ATPlite luminescence, 48 h; series mostly up to 57.5 µM; activity change, negative = cytotoxicity: at the top concentration; note: nearly all actives have a fitted effect of over 55% in size
In short: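 Measured: luminescence after ATPlite addition (15 min, RT). Exposure: 48 h, 37 C, 5% CO2.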
% is set by controls: 0 for no effect and ±100 for the full control effect.

Structure (SMILES) | activity change, negative = cytotoxicity
O=C(OC[C@H]1O[C@@H](Oc2ccccc2CO)[C@H](O)[C@@H](O)[C@@H]1O)c1ccccc1 | 8.49% [at 38.5 µM] (inactive)
CC1=CCC(O)C2(C)CCC3C(C)C(=O)OC3C12 (centres undefined) | 9.5% (inactive)
COc1cc(CC2COC(c3ccc(OC4OC(CO)C(O)C(O)C4O)c(OC)c3)C2CO)ccc1O (centres undefined) | 2.4% [at 25.3 µM] (inactive)
CC(C)Oc1ccc(-c2nc(-c3cccc4c3CCC4NCCC(=O)O)no2)cc1C#N (centres undefined) | -1.09% (inactive)
O=C(O)CCc1cccc(O)c1O[C@@H]1O[C@H](CO)[C@@H](O)[C@H](O)[C@H]1O | 2.73% [at 38.5 µM] (inactive)
CC1(C)COC(=O)[C@@H]1O[C@@H]1O[C@H](CO)[C@@H](O)[C@H](O)[C@H]1O | 2.68% (inactive)
O=C(OCc1ccccc1O[C@@H]1O[C@H](CO)[C@@H](O)[C@H](O)[C@H]1O)C1(O)C=CCCC1O (some centres undefined) | 7.12% [at 25.3 µM] (inactive)
CC(=O)O[C@H]1C[C@@H](O)C(C)(C)C2C[C@@H](OC(C)=O)[C@]3(C)C(CC[C@@]4(C)[C@H](c5ccoc5)OC(=O)[C@H]5O[C@]543)[C@]21C (some centres undefined) | 2.03% [at 25.3 µM] (inactive)
CCNC(=O)OC1CCN(c2nncc3cc(OC)c(OC)cc23)CC1 | -1.82% (inactive)
C[C@]12CC[C@@H]3c4ccc(O)cc4CC[C@H]3[C@@H]1C[C@@H](O[C@@H]1O[C@H](C(=O)O)[C@@H](O)[C@H](O)[C@H]1O)[C@@H]2O | -3.49% (inactive)
CC(=O)c1ccc(O[C@@H]2O[C@H](CO[C@@H]3OC[C@@H](O)[C@H](O)[C@H]3O)[C@@H](O)[C@H](O)[C@H]2O)cc1 | -2.34% [at 25.3 µM] (inactive)
CC[C@@H]1C(=O)O[C@]23C=C[C@@H]4C(C(=O)OC)=CO[C@H](O[C@@H]12)[C@@H]43 | -15.4% (inactive)
CC(O)C1CCC2C3CCC4CC(OC5OC(C(=O)O)C(O)C(O)C5O)CCC4(C)C3CCC12C (centres undefined) | -0.741% (inactive)
CC(O)CCc1ccc(O[C@@H]2O[C@H](CO)[C@@H](O)[C@H](O)[C@H]2O)cc1 (some centres undefined) | 0.694% [at 38.5 µM] (inactive)
Cc1sc(C)c(C(=O)NC2(c3ccc(C(=O)O)cc3)CC2)c1Cc1ccc(C(F)(F)F)cc1 | 1.88% (inactive)
C=CC(C)(O)CC/C=C(\C)C1CC=C(C)C(=O)O1 (centres undefined) | 0.915% (inactive)
COc1cc(O[C@@H]2O[C@H](CO[C@H]3OC[C@](O)(CO)[C@H]3O)[C@@H](O)[C@H](O)[C@H]2O)cc(OC)c1O | -0.222% [at 25.3 µM] (inactive)
CC1(C)OC(=O)C=C[C@@]2(C)C1CC(=O)[C@]1(C)C2CC[C@@]2(C)[C@H](c3ccoc3)OC(=O)[C@H]3O[C@]321 (some centres undefined) | 0.508% [at 25.3 µM] (inactive)
C/C=C1/C[N+](C)([O-])C2Cc3c([nH]c4ccccc34)C(=O)CC1C2C(=O)OC (centres undefined) | 1.3% [at 38.5 µM] (inactive)
Cc1occc(=O)c1O[C@@H]1O[C@H](COC(=O)CC(C)(O)CC(=O)O)[C@@H](O)[C@H](O)[C@H]1O (some centres undefined) | 1.15% [at 25.3 µM] (inactive)

Structure (SMILES) | activity change, negative = cytotoxicity
COC(=O)[C@]1(C)CCC[C@@]2(C)[C@@H]3CC[C@@H]4C[C@@]3(CC[C@@H]21)C[C@H]4C(=O)O | -1.5% [at 38.5 µM] (inactive)
CN1CCN(c2nc(-c3ccc(C(=O)NC4(C(=O)NCC#N)CCCCC4)cc3)cs2)CC1 | 18% (inactive)
Cc1nc2cc(-c3cc(F)cc(C#N)c3)ccc2s1 | 13.6% (inactive)
Cc1ccc2nc(NC(=O)CSc3nc4c(c(=O)n3-c3ccc(F)cc3)SCC4)sc2c1 | 9.66% (inactive)
CCCNCCOc1ccc(NC(=O)c2c[nH]c3c2C(=O)CCC3)cc1F | 6.52% (inactive)
CNc1nc(Nc2cn(C(C)(C)C#N)nc2C)ncc1C(F)(F)F | 1.55% (inactive)
COc1cnc(-n2cnc(C)n2)c2[nH]cc(C(=O)C(=O)N3CCN(C(=O)c4ccccc4)CC3)c12 | 9.43% (inactive)
CC1(C)Oc2ncnc(N)c2N=C1c1ccc(C2CCC(CC(=O)O)CC2)cc1 (centres undefined) | -2.16% (inactive)
COc1cc(/C=C/C(=O)O[C@@H]2C[C@@](O)(C(=O)O)C[C@@H](O)[C@@H]2O)ccc1O | 4.94% [at 38.5 µM] (inactive)
CC1=CC(=O)C(=C(C)C)CC2C(C)(O)CCC12O (centres undefined) | 6.85% (inactive)
CC(C)[C@@](O)(c1ccc2cc(OC(F)F)c(OC(F)F)cc2c1)c1cn[nH]n1 | 1.99% (inactive)
Nc1ncnc2c1c(COc1cccc(Cl)c1)nn2C1CCOCC1 | -3.04% (inactive)
CC(=O)O[C@@H]1[C@H](OC(C)=O)C[C@@]2(C)C(CC[C@@H](C)[C@]23Cc2c(O)cc4c(c2O3)CN([C@@H](CCC(=O)O)C(=O)O)C4=O)C1(C)C (some centres undefined) | 2.31% [at 25.3 µM] (inactive)
COCCCc1sc(-c2ccccc2)nc1C(=O)Nc1ccccc1-c1nc2cc(CN3CCCC3)cnc2s1 | 11% [at 25.3 µM] (inactive)
CC[C@@H](Nc1c(Nc2cccc(C(=O)N(C)C)c2O)c(=O)c1=O)c1ccc(C)o1 | 2.44% (inactive)
C=C1[C@H](OC(C)=O)[C@H]2[C@@H](OC(C)=O)C(C)C[C@]2(OC(C)=O)C(=O)[C@H](C)/C=C/C(C)(C)C(=O)[C@H](OC(=O)C(C)C)[C@H]1OC(C)=O (some centres undefined) | 0.488% [at 25.3 µM] (inactive)
CC1=C(CC/C(C)=C/C(=O)O)[C@@]2(C)CCCC(C)(C)C2CC1=O (some centres undefined) | 4.92% [at 38.5 µM] (inactive)
CCC(C)/C=C(C)/C=C/C1=CC2=C(Cl)C(=O)C(C)(OC(C)=O)C(=O)C2=CN1CCCCC(N)C(=O)O (centres undefined) | 10.5% [at 25.3 µM] (inactive)
CC(=O)O[C@H]1[C@H](O[C@H]2CC[C@]34C[C@]35CC[C@]3(C)[C@@H]([C@@]6(C)CC[C@@H](C(C)(C)O)O6)[C@@H](O)C[C@@]3(C)[C@@H]5C[C@H](O[C@@H]3O[C@H](CO)[C@@H](O)[C@H](O)[C@H]3O)[C@H]4C2(C)C)OC[C@@H](OC(C)=O)[C@@H]1O | 3.19% (inactive)
